# High-throughput results (PubChem)
# Sampled rows, rich in hits. Any-hit rate of the full collection: about 2.8%.
# IDE inh – cellular human IDE inhibition. 0.41% of 320,000 active. AID 434962. inhibition, % at 5.59 µM. HEK cells, FAbetaB cleavage, fluorescence polarization;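 active = percent inhibition above the average of all tested compounds plus 3 SD, set per screening campaign, cut at about 16% in these data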;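 also: IDE supplied by intact live HEK cells; FP after avidin binding of uncleaved biotin substrate so inhibition keeps polarization high; 0% = DMSO wells and 100% = 60 µM reference IDE inhibitor Ii1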
# Granule exo inh – lytic granule exocytosis inhibition; 0.66% of 360,000 active; inhibition, % at 10 µM; TALL-104 LAMP-1 surface exposure, flow cytometry; cells stimulated with thapsigargin and PMA;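 active = inhibition above about 55%, limit read from the data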
# IDE cell activ – IDE (human) activation, cell-based; P14735; HEK cells, FAbeta-B cleavage, fluorescence polarization; 0% vehicle, 100% cell-free pure enzyme wells; activation, % at 5.96 µM; 0.073% of 340,000 active;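 active = activation above the mean of all tested compounds plus 3 SD, set per screening campaign, cut at about 17% in these data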
# PP1 inh – PP1-alpha (human) inhibition in PP5 counter-screen; P62136; purified PP1alpha, OMFP fluorescence; 0.9% of 320,000 active; inhibition, % at 6.7 µM;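 active = inhibition above the mean inhibition of all tested compounds plus 3 SD, computed separately for each screening campaign, cut at about 15% in these data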
# SKKanGAS inh – blocks kanamycin growth of S. pyogenes SKKanGAS strain; BacTiter-Glo, 6 h; inhibition, % at 7.5 µM; 1.3% of 300,000 active; AID 1662;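 active = mean replicate score, as percent of positive control median, at least 50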;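 also: strain carries kanamycin resistance gene driven by streptokinase promoter and grows in 40 µg/ml kanamycin; loss of luminescence reflects streptokinase promoter inhibition or plain growth inhibition; 0% = median of DMSO wells and 100% = positive control at its reference dose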
# PP5 inh – blocks human protein phosphatase 5 activity. purified PP5c, OMFP substrate fluorescence. inhibition, % at 6.7 µM. 0.18% of 320,000 active. AID 1987;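 active = inhibition above the campaign's mean inhibition across all tested compounds plus 3 SD, cut at about 9.5% in these data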;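 also: 0% = DMSO only and 100% = 100 µM cantharidin control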
# PP1 inh confirm – confirmation of human PP1 phosphatase inhibitors | purified PP1alpha, OMFP substrate fluorescence | AID 2358 | inhibition, % at 6.7 µM | 52% of 1,900 active | shares compounds with PP1 inh;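 active = mean PP1 inhibition above a set limit taken from the earlier primary screen, cut at about 15% in these data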
# PP5 inh counter – PP5 phosphatase inhibition, counter-screen for PP1 inhibitors | inhibition, % at 6.7 µM | shares compounds with PP1 inh | purified PP5c, OMFP fluorescence | 4% of 1,900 active;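 active = mean PP5 inhibition over triplicate wells above about 9.5% taken from the earlier PP1 screen, limit read from the data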
# * hit, by the source's call; nt = no result shown.
SMILES,IDE inh,Granule exo inh,IDE cell activ,PP1 inh,SKKanGAS inh,PP5 inh,PP1 inh confirm,PP5 inh counter
O=C1NCN(c2ccccc2)C12CCN(CCCC(c1ccc(F)cc1)c1ccc(F)cc1)CC2,10,33,9,19*,3,4,-9,5
COc1ccc(OC)c(NC(=O)c2[nH]c(C)c(C(C)=O)c2C)c1,1,4,-2,2,2,2,nt,nt
O=[N+]([O-])c1cc(CN2CCCC2)c2cccnc2c1O,6,0,7,18*,nt,3,5,-1
COc1ccc(/C=C2\Oc3cc(OCC(N)=O)ccc3C2=O)cc1OC,3,-6,-1,0,6,2,nt,nt
Cc1ccc(S(=O)(=O)N2CC3C(=O)C[C@@H](c4ccccc4)N(S(=O)(=O)c4cccc(Cl)c4)C3CC2c2ccccc2)cc1 (stereo not given in full),nt,-5,nt,nt,nt,nt,nt,nt
CCCCCOc1ccc(NC(=O)C(=O)NCCCn2ccnc2)cc1,2,2,3,44*,3,3,4,-3
CC1CCCN(S(=O)(=O)c2ccc(C(=O)Nc3nnc(C4=COCCO4)o3)cc2)C1 (stereo not given),9,-25,0,19*,66*,4,1,-4
O=C(NC1CCCC1)c1cccc2c1C(=O)c1ccc(Cl)cc1S2(=O)=O,0,-24,4,-5,nt,-1,nt,nt
O/N=C/c1ccc2ccccc2c1,3,0,-2,0,-4,2,nt,nt
O=[N+]([O-])c1cc(CN2CCN(c3cccc(C(F)(F)F)c3)CC2)c2cccnc2c1O,3,nt,nt,18*,95*,5,24*,-1
Cc1nnc(NC(=O)c2ccc(S(=O)(=O)N3CCc4ccccc4C3)cc2)o1,-2,4,2,24*,0,2,21*,-3
Cc1cccc(N2CC(C(=O)Nc3nnc(SCC(=O)Nc4cc(C)on4)s3)CC2=O)c1 (stereo not given),-2,-1,2,27*,3,-1,27*,-3
CCOC(=O)c1sc(N2C(=O)C(O)=C(C(=O)c3ccco3)C2c2ccc([N+](=O)[O-])cc2)nc1C (stereo not given),7,-2,-1,41*,42,5,36*,2
COc1cccc(C2c3c(-c4cc(Cl)c(C)cc4O)n[nH]c3C(=O)N2Cc2cccnc2)c1 (stereo not given),0,0,-3,19*,17,8,12,-1
O=C(Nc1nc2c(s1)CN(Cc1ccccc1)CC2)C1CCC1,11,1,-1,0,4,1,nt,nt
CCOCc1c(C(=O)OCC(=O)NCc2ccc(F)cc2)oc2ccccc12,3,4,1,-1,nt,1,nt,nt
NNc1nc(-c2ccccc2)c2cc(Cl)ccc2n1,3,12,1,-1,47,1,nt,nt
COc1ccc(CN2C(=O)Cc3c2nc(N)c2c(N)nc(N4CCOCC4)c(C#N)c32)cc1,7,-3,2,18*,13,6,4,14*
Cc1ccc(C(C)C)c(OCc2ccc(C(=O)N/N=C/c3cccc(O)c3O)cc2)c1,-15,-2,8,23*,86*,2,18*,0
CC(NC(=O)C1CC1)C(c1cccs1)N1CCN(c2ccccc2)CC1 (stereo not given),-3,1,-1,47*,-3,0,-3,-5
O=C(Nc1cccc(C(=O)N2CCCCC2)c1)c1ccccc1Br,5,0,-5,-3,3,1,nt,nt
CCOC(=O)c1sc(N2C(=O)C(O)=C(C(=O)c3ccco3)C2c2ccc(C)o2)nc1C (stereo not given),4,-15,2,23*,30,3,23*,2
N#Cc1c(-c2ccccc2)nc(SCc2ccc(Cl)cc2)[nH]c1=O,3,31,1,18*,61*,6,12,-2
